Compounds without any hit were thinned out: in the full panel of roughly 79,000, 15% have a hit. The source made the active and inactive calls. No stated cut-off is given here; in the data, active means growth inhibition above about 70%; inactive means the rest.
Assays:
[1] = NCI Yeast Anticancer Drug Screen. Data for the rad50 strain (AID 155);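 further: 0% = growth of vehicle-only cultures of the same strain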; settings: S. cerevisiae rad50 strain growth inhibition; at 50.0 µM; stronger effect = higher value
Procedure, shortened: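 Growth of the mutant yeast was measured after compound exposure and referenced to vehicle-treated cultures.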

[2] = NCI Yeast Anticancer Drug Screen. Data for the mec2-1 strain (AID 157); settings: S. cerevisiae mec2-1 strain, at 50.0 µM, stronger effect = higher value
Procedure, shortened: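 Growth inhibition is read against vehicle-treated controls after compound exposure of the mec2-1 yeast strain, which is defective in DNA damage repair or cell cycle control.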

[3] = NCI Yeast Anticancer Drug Screen. Data for the sgs1 mgt1 strain (AID 161);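 further: 0% = growth of cultures given vehicle only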; settings: S. cerevisiae sgs1 mgt1 strain, at 50.0 µM, stronger effect = higher value
Procedure, shortened: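 Percent growth inhibition was derived by comparing compound-exposed mutant yeast with vehicle-exposed cultures. The strain carries alterations in DNA damage repair.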

[4] = NCI Yeast Anticancer Drug Screen. Data for the cln2 rad14 strain (AID 165);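 further: 0% = growth equal to vehicle treated cultures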; settings: S. cerevisiae cln2 rad14 strain, at 50.0 µM, stronger effect = higher value
Procedure, shortened: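 Growth inhibition, relative to vehicle-treated controls, is the read-out. The test organism is a yeast strain with defined genetic alterations, cln2 rad14.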

[5] = NCI Yeast Anticancer Drug Screen. Data for the bub3 strain (AID 167); settings: S. cerevisiae bub3 mutant strain, at 50.0 µM, stronger effect = higher value
Procedure, shortened: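 Whole-cell yeast assay. The mutant strain was incubated with compounds, and growth inhibition was determined by comparison with vehicle-treated cells.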

[6] = NCI Yeast Anticancer Drug Screen. Data for the mlh1 rad18 strain (AID 175); settings: S. cerevisiae mlh1 rad18 strain growth inhibition; at 50.0 µM; stronger effect = higher value
Procedure, shortened: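 Cells of a genetically altered yeast strain, deficient in DNA damage repair, were treated with compound. Their growth was then compared with that of vehicle-treated cultures to give inhibition.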

Measured: growth inhibition

O=C1CCC(=O)N1CCc1cccc2ccccc12
inactive: [1] 5.45% | [2] -1.1% | [3] 30.4% | [4] 5.4% | [5] 2.4% | [6] -9.35%

CCOC(=O)C(=CNc1ccc(N(CC)CC)cc1)C(=O)OCC
inactive: [1] -12.7% | [2] -7.85% | [3] -8% | [4] 47.6% | [5] 8.3% | [6] 0.35%

O=COCCCCCc1ccccc1
inactive: [1] -10.6% | [2] -5.05% | [3] -2.55% | [4] 8.6% | [5] -6.45% | [6] -11%

Cc1n[nH]c(=S)[nH]c1=S
inactive: [1] -14.3% | [2] -5.1% | [3] 9.4% | [4] -42.1% | [5] -23.2% | [6] 14.4%

CCC1CCC2c3c([nH]c4ccccc34)C3C(=O)N(c4ccc(OC)cc4)C(=O)C3C2C1 (stereo not given)
inactive: [1] -13.1% | [2] -10.6% | [3] 3.5% | [4] 6.65% | [5] 2.05% | [6] 24.4%

C(=C\c1cc(-c2cc(/C=C/c3ccccc3)[nH]n2)n[nH]1)/c1ccccc1
inactive: [1] 6.15% | [2] 9.1% | [3] -14.3% | [4] 13.2% | [5] -8% | [6] 44.4%

CC(=O)Oc1ccc(C(C)(C)C)cc1C
inactive: [1] 6.05% | [2] -10.1% | [3] -9.45% | [4] -6.85% | [5] 0.35% | [6] -21.1%

O=C1OCCN1N1C(=O)CC2(CCN(Cc3ccccc3)CC2)C1=O
inactive: [1] -10.8% | [2] 3% | [3] -0.95% | [4] 1.15% | [5] 0.25% | [6] -17.8%

COc1ccc(Nc2cc[nH]c(=O)c2NC(C)=O)cc1
inactive: [1] 20.7% | [2] 4.9% | [3] 32.3% | [4] 14.7% | [5] 9.75% | [6] 21%

CCC(=O)OCC(OC(=O)CC)c1ccccc1 (stereo not given)
inactive: [1] 3.75% | [2] -22.6% | [3] -16.1% | [4] 2.05% | [5] 3.75% | [6] 8.2%

CCN(CC)Cc1ccccc1COC(=O)c1cccc(Cl)c1
inactive: [1] 19.6% | [2] 3.7% | [3] 10.9% | [4] 15.8% | [5] -5.9% | [6] 26.1%

OCCOc1ccc(OCCO)cc1
inactive: [1] -2.1% | [2] -5.65% | [3] -8.95% | [4] -39.7% | [5] 9.9% | [6] -8.45%

CCN(CC)c1ccc(NC(C)=O)c(C)c1
inactive: [1] -16.2% | [2] 21.1% | [3] 9.65% | [4] -15.8% | [5] 18.1% | [6] 3.3%

Clc1ccc(C(=C(c2ccc(Cl)cc2)c2ccc(Cl)cc2)c2ccc(Cl)cc2)cc1
inactive: [1] -3.85% | [2] 5.4% | [3] 3.5% | [4] -3.35% | [5] 10.4% | [6] -1.45%

CCCCC1(C(NC(=O)c2ccccc2Cl)c2ccncc2)C(=O)N(c2ccccc2)N(c2ccccc2)C1=O (stereo not given)
inactive: [1] 33.8% | [2] 15.8% | [3] 9.15% | [4] 6.35% | [5] 33.5% | [6] 41.5%

Cc1cccc(C(N)=O)c1
inactive: [1] 22.6% | [2] 6.7% | [3] 3.3% | [4] -4.75% | [5] 8.95% | [6] 32.9%

CC1(C)CCCCCCC2CC2CCCCCC(C)(C)C1=O (stereo not given)
inactive: [1] 1% | [2] -6.15% | [3] -4.8% | [4] 7.8% | [5] -11.5% | [6] 24.1%

Cc1cc(=O)c2c(C)nn(-c3ccccc3)c2[nH]1
inactive: [1] -16.3% | [2] -36.2% | [3] 10.3% | [4] -9.15% | [5] 2.4% | [6] -1.85%

COc1cc2c(cc1OC)[C@H](C)N1CCc3cc(OC)c(OC)cc3[C@@H]1C2
inactive: [1] 2.1% | [2] -29.6% | [3] 6.65% | [4] 14.3% | [5] 9.45% | [6] -37%

NC(=O)C1CCN(S(=O)(=O)c2ccccc2)CC1
inactive: [1] -0.85% | [2] -9.1% | [3] 8.55% | [4] -37.6% | [5] -1.5% | [6] -18.4%

Cc1cc2[nH]c3c(C#N)c4c(c(=O)n3c2cc1C)CCCC4
inactive: [1] 10.1% | [2] 18.5% | [3] -7% | [4] 2.75% | [5] -5.85% | [6] -22.1%

CCOC(=O)CCN(CC1CC=CCC1)c1cc(O)c2c(c1O)C(=O)c1ccccc1C2=O (stereo not given)
inactive: [1] -70.6% | [2] -4.75% | [3] -21.5% | [4] -2.55% | [5] 2% | [6] -9.85%

Fc1cccc(C2ON=C(c3ccccc3)N2C23CC4CC(CC(C4)C2)C3)c1 (stereo not given)
inactive: [1] 4.9% | [2] -1.85% | [3] 6.1% | [4] 36.8% | [5] -8.35% | [6] 33.9%

O=C1CSC(c2cccs2)N1c1nncs1 (stereo not given)
inactive: [1] 27.4% | [2] -14.8% | [3] 19.3% | [4] 14.6% | [5] 11.6% | [6] 21.6%

CC1=CC(C)(C)N=C2SC(c3ccc(N)cc3)=NN12
inactive: [1] 25% | [2] 1.7% | [3] 3.55% | [4] 5.9% | [5] 18.5% | [6] 28.4%

CCOC(=O)C(=O)Nc1ccc2cc(OC)ccc2c1C#N
inactive: [1] 13.8% | [2] 14.2% | [3] 14.8% | [4] 35.2% | [5] 19.4% | [6] -17.8%

CCOC(=O)C1(C#N)C(C#N)(C#N)C1(C)CC (stereo not given)
inactive: [1] 10.8% | [2] -1.2% | [3] 24.8% | [4] -1.1% | [5] 0.75% | [6] -0.75%

CSc1ccc(N=Cc2ccccc2O)cc1
inactive: [1] 11.2% | [2] -40% | [3] 22.2% | [4] 15.1% | [5] 8.85% | [6] 19.4%

CC(C)(c1ccccc1)[Si](c1ccccc1)(c1ccccc1)c1ccccc1
inactive: [1] 30.1% | [2] -7.05% | [3] 9.95% | [4] 3.2% | [5] -6.85% | [6] 0.65%

c1ccc2n[nH]nc2c1
inactive: [1] 19.1% | [2] -10.9% | [3] 7.3% | [4] 2.2% | [5] -4.8% | [6] 16.9%

C1CC2CC1CC2C1CO1 (stereo not given)
inactive: [1] 3.45% | [2] -6.15% | [3] 4.85% | [4] 0.75% | [5] 0.5% | [6] 4.7%

Cc1ccc2c(c1)C(c1cccc3ccccc13)OC2=O (stereo not given)
inactive: [1] 21.6% | [2] 1.65% | [3] 40.2% | [4] 33.3% | [5] 14.2% | [6] 29.4%

C=CCNC(=O)CS(=O)(=O)c1ccc(C)cc1
inactive: [1] 0.1% | [2] -10.3% | [3] -0.35% | [4] 15.3% | [5] 3.05% | [6] 10.6%

CCOC1(OCC)C([N+](=O)[O-])=CC(=[N+]([O-])O)C=C1[N+](=O)[O-]
inactive: [1] 3.8% | [2] -4.1% | [3] -7.15% | [4] 3.75% | [5] -8.8% | [6] -21.2%

CS(=O)(=O)Cc1cc(-c2ccccc2)no1
inactive: [1] 15.1% | [2] 28.1% | [3] 8.7% | [4] -3.4% | [5] 7.75% | [6] 9.85%

CN1C(=O)C(Cl)(C#N)C(c2ccccc2)N(C)C1c1ccccc1 (stereo not given)
inactive: [1] 5.7% | [2] 8.05% | [3] 18% | [4] -37.9% | [5] 39.4% | [6] 20.1%

Cc1ccc(N2C(=O)/C(=C3\Sc4c(nc(C)n(C)c4=O)N3c3ccccc3)SC2=S)cc1
inactive: [1] -20.9% | [2] -31.4% | [3] -7.3% | [4] -58.5% | [5] -32.5% | [6] -26.8%

CCC(O)C1CCCCC1O (stereo not given)
inactive: [1] -8.95% | [2] 8.35% | [3] -3.8% | [4] 15.7% | [5] 15.2% | [6] 2.45%

O=C(O)CCNCCCCNCCC(=O)O
inactive: [1] 6.2% | [2] -11.8% | [3] -23.9% | [4] -1.5% | [5] -22.6% | [6] -22.3%

Nc1nc(N)nc(-c2ccc([N+](=O)[O-])o2)n1
inactive: [1] 41.8% | [2] 10.8% | [3] 29.9% | [4] 20.8% | [5] 12.2% | [6] 41.6%

O=C(O)C(O)(O)C(=O)O
inactive: [1] -2.9% | [2] -11.2% | [3] -12.6% | [4] 22.6% | [5] 5.8% | [6] -4.05%

Cc1ccc(P(=O)(O)O)cc1C
inactive: [1] -18.2% | [2] -7.3% | [3] 0.3% | [4] -2.1% | [5] -7.75% | [6] -10.4%

CCOC(=O)N[C@@H]1C(CC(=O)OC)O[C@H]2OC(C)(C)O[C@H]21 (stereo not given in full)
inactive: [1] 18.1% | [2] -7.2% | [3] 10.4% | [4] 7.4% | [5] -9.55% | [6] 6.25%

CCOC(=O)C1=C(C(=O)c2ccccc2)C(c2ccc([N+](=O)[O-])cc2)C(C(=O)c2ccccc2)=C(C(=O)OCC)N1
inactive: [1] -6.5% | [2] 1.6% | [3] -4% | [4] 14.2% | [5] -10.9% | [6] 7.5%

O=C(O)c1c2c(cc3c(=O)c4ccccc4[nH]c13)CCCC2
inactive: [1] -5.65% | [2] -16.4% | [3] 18.7% | [4] 7.25% | [5] -15.7% | [6] 5.2%

Source: PubChem BioAssay (NCI)
